Sampled rows, rich in hits. Any-hit rate of the full collection: about 2.2%.
Abeta yeast res: qHTS for compounds that reverse cellular toxicity of Amyloid beta (A-beta) peptide in yeast: Primary Screen; yeast expressing A-beta42, growth rescue, OD600, 48 h; response scale: 0% DMSO, 100% iron-clioquinol control; Potency, µM (highest dose often 46.1 µM), hits mostly activators; 410,000 tested, 0.063% active; also: nearly all actives have a fitted effect of over 55% in size
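Growth rescue measured by 600 nm absorbance after 48 h yeast culture at 30 C with compound. Values normalized between DMSO and an equimolar ferric chloride plus clioquinol control.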
Mito fusion yeast: qHTS Assay for Small Molecule Inhibitors of Mitochondrial Division or Activators of Mitochondrial Fusion | S. cerevisiae fusion-defective mutant growth rescue, CellTiterGlo 48 h | Potency, µM (top dose mostly 46.1 µM), for the others: at the top dose growth rescue (activation), usual class: activators | 320,000 tested, 0.23% active; also: % of control where 0% means no effect; nearly all actives have a fitted effect of over 45% in size
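Yeast fusion mutant, YPEG (non-fermentable carbon), compound, 48 h at 37C non-permissive; CellTiterGlo added, 10 min RT, luminescence read. Rescued growth = division inhibition.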
aSyn rescue: qHTS of alpha-syn Inhibitors | Potency, µM (doses to about 46.1 µM), inactives show at the top dose growth rescue (activation), actives largely listed as activators | 370,000 tested, 0.14% active | Yeast expressing alpha-synuclein, growth rescue, BacTiter-Glo, 24 h; also: % of control where 0% means no effect; nearly all actives have a fitted effect of over 65% in size
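Galactose-induced alpha-syn yeast (OD600=0.02, raffinose-pregrown) + pinned cpd, 24 hr, 30 deg C; growth by BacTiter-Glo luminescence. Growth restoration scores as activation.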
TDP43 rescue: qHTS of TDP-43 Inhibitors; TDP-43 expressing yeast growth rescue, BacTiter-Glo, 24 h; Potency, µM (series often up to 46.1 µM), without a hit: top-dose growth rescue (activation), actives largely listed as activators; 410,000 tested, 1.8% active; also: % of control where 0% means no effect; nearly all actives have a fitted effect of over 50% in size
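Galactose-induced TDP-43 yeast, OD600=0.02, compound pinned; 24 hr, 30 deg C; BacTiter-Glo luminescence for growth. Inhibitors of TDP-43 toxicity read as activators.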
FUS suppressor: qHTS for Suppressors of FUS Proteinopathy: Primary screen using FUS-linked yeast assay | S. cerevisiae FUS-expressing, growth rescue, OD600, 24 h | Potency, µM (highest dose often 76.6 µM), most hits filed as activators | AID 1347120, 2019 | 390,000 tested, 0.24% active;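 also: plate controls were DMSO vehicle for no effect and reference control for full effect; nearly all actives have a fitted effect of over 55% in size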
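Quantitative HTS measuring growth restoration of FUS-toxic yeast. Galactose-induced cells (OD 0.005) were exposed 24hr at 30C to compounds at several concentrations, then absorbance at 600 nm was recorded.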
* marks the source's active call; other numbers are inactive results; i = inactive; ? = inconclusive; . = not tested or not shown. Calls follow the shape of the dose curve; as a rule, active = well fitted curve in the direction sought with a large enough effect; inconclusive = small, poorly fitted or top-dose-only effect, or another doubt; inactive = no such curve, though single readings can be large; an effect the other way counts as inactive or inconclusive. Potency is read from the fitted curve at half-maximal effect.

SMILES | Abeta yeast res | Mito fusion yeast | aSyn rescue | TDP43 rescue | FUS suppressor
C#CCSc1nccc(-c2nn(-c3ccc(C)cc3)ccc2=O)n1 | i | 3.5% | 5.5% | -15.0% | 35.5µM*
COc1ccc(Cl)cc1NC(=O)c1cc(-c2ccccc2O)n[nH]1 | i | 6.31µM* | -5.9% | 0.5% | .
Cc1cccc(NS(=O)(=O)c2ccc(C(=O)N3CCN(c4ccccc4O)CC3)cc2)c1C | i | 0.1% | -0.2% | 15.0% | 31.6µM*
Nc1cc(N2CCCCC2)c(Cl)cc1[N+](=O)[O-] | i | -1.4% | 0.6% | 12.6µM* | i
COc1ccc(/C=C/C(=O)OCC(=O)NCCCc2ccccc2)cc1OC | i | . | 1.5% | 35.5µM* | i
Cc1ccc(/C=N/Nc2nc3ccccc3s2)o1 | ? | 18.6% | -0.2% | 11.2µM* | i
Cc1ccc(C(=O)C2=C(O)C(=O)N(Cc3cccnc3)C2c2ccc(Cl)cc2)o1 (stereo not drawn) | i | -0.4% | -17.9% | -13.9% | 28.2µM*
Cc1onc(-c2ccccc2)c1C(=O)OCCOc1ccc([N+](=O)[O-])cc1[N+](=O)[O-] | i | 13.4% | 13.8% | 12.6µM* | i
CCNc1nc(NC(C)C)nc(SCCOc2ccc(C)cc2)n1 | i | -2.5% | -11.8% | 12.6µM* | i
CCc1cc(=O)oc2cc(C)c3c(-c4ccc(F)cc4)coc3c12 | i | . | . | 0.3% | i
CC(SC#N)C(=O)C12CC3CC(CC(C3)C1)C2 (stereo not drawn) | i | 19.5% | 6.2% | 11.2µM* | i
O=C(CSCc1ccc(F)cc1)Nc1ccc(N2CCOCC2)cc1N1CCOCC1 | i | 7.0% | 0.8% | ? | i
Cc1cc(S(=O)(=O)Nc2ccc3ccccc3c2)c(C)s1 | i | 17.8µM* | 17.8µM* | ? | i
CCN(CC)CCCN(C(=O)c1ccc(OC)cc1)c1nc(-c2ccc(OC)cc2)cs1 | i | -4.4% | -1.1% | 8.4% | i
Cc1nc2ccc(NS(=O)(=O)c3ccc(F)c(F)c3F)cc2s1 | i | . | ? | 20µM* | i
O=C(OCC1CCCO1)c1ccc2c(c1)N(Cc1ccccc1F)C(=O)c1ccccc1S2(=O)=O (stereo not drawn) | i | . | . | 0.0% | i
CC(CNC(=O)c1ccc(Cn2c(=O)c3cccn3c3cccnc32)cc1)c1ccccc1 (stereo not drawn) | i | . | . | ? | i
C[C@]1(C(=O)NCCCNc2ncc(C(F)(F)F)cc2Cl)C=C[C@@H](Cc2ccccc2)N1C(=O)c1ccccc1 | i | -12.5% | ? | ? | 25.1µM*
CC[C@H](CCCCCCCn1ccc2ccccc21)CCC(=O)N(c1ccccc1)c1ccccc1 | . | . | . | . | i
O=C(NC(c1ccc(Cl)cc1)c1cnccn1)C1CCN(CCCc2ccccc2)CC1 (stereo not drawn) | i | . | 14.5% | 10.5% | i
Cc1cccc(N/C=C/c2onc(C)c2[N+](=O)[O-])c1 | i | 1.8% | -4.7% | -14.7% | i
Cc1cccc(C(=O)NCCc2nc3ccccc3n2Cc2ccc(Cl)cc2)c1 | i | . | . | ? | i
CCNC(=O)CCc1nc(-c2ccc(C(C)C)cc2)no1 | . | . | . | . | i
COc1cccc(CNc2ccc([N+](=O)[O-])cc2Cl)c1O | i | ? | -16.6% | 14.1µM* | i
O=C(COc1ccc(Cl)cc1)NCCSCc1cccc(Cl)c1 | i | -2.9% | 18.2% | 15.8µM* | i
SMILES | Abeta yeast res | Mito fusion yeast | aSyn rescue | TDP43 rescue | FUS suppressor
COc1cccc(-c2nnc3sc(C4CCCCC4)nn23)c1 | i | -4.5% | -4.3% | ? | i
Cc1ccccc1CNC(=O)c1cc2ccccc2o1 | i | . | 0.4% | ? | i
Cc1scc(-c2n[nH]c(=S)n2C(C)c2ccccc2)c1C (stereo not drawn) | i | 24.2% | -1.1% | 35.5µM* | .
CCCC(=O)N1CCC1(C)C(=O)Nc1ccc(C)c(C)c1 (stereo not drawn) | i | . | 13.3% | 5.1% | i
CCOc1ccc(NC(=O)CN(c2ccc(Cl)cc2C)S(=O)(=O)c2ccccc2)cc1 | i | . | . | 7.1% | 22.4µM*
Cn1c(=O)c2c(n3ncnc13)NC(=O)CC2c1cccc(F)c1 (stereo not drawn) | i | . | . | 12.8% | i
Brc1cccc(-c2nnc(SCc3ccon3)n2-c2ccccc2)c1 | i | -0.1% | 14.0% | 17.8µM* | i
CCNC(=S)N/N=C(\C)c1ccc2ccccc2c1OC(F)F | 5.62µM* | 0.9% | -9.4% | ? | ?
O=C(NCCc1csc(-c2ccccc2)n1)c1cccs1 | i | 4.3% | -2.0% | ? | i
CC1(C(=O)NS(=O)(=O)c2ccccc2Cl)CCN1C(=O)C1(c2ccc(Cl)cc2)CC1 (stereo not drawn) | i | . | 2.0% | 35.5µM* | i
COC(=O)C1=C(O)CSC1=Nc1ccccc1 | i | -2.9% | -10.4% | 10.7% | i
O=C(c1cc2ccccc2cc1O)N1CCN(c2cccc(Cl)c2)CC1 | ? | 7.8% | 12.5% | 11.2µM* | i
CCOC(=O)CCC(=O)Nc1nnc2n1CCS2 | i | . | 0.5% | 0.0% | i
O=C(CSc1cn(CCNC(=O)c2c(F)cccc2F)c2ccccc12)Nc1ccc2c(c1)OCCO2 | i | . | . | 11.7% | i
CCN1C(=NCCc2cccs2)N[C@@H](CCc2ccccc2)[C@H](C(=O)NCCc2cccs2)[C@H]1C | . | -3.4% | . | . | .
CN(C)S(=O)(=O)Oc1ccsc1C(=O)Nc1ccc(C(F)(F)F)cc1 | ? | -0.5% | -14.6% | 2.1% | i
O=C1C=CC(=O)N1c1ccc(Sc2ccc([N+](=O)[O-])cc2)cc1 | . | 0.5% | . | . | .
CCOc1ccccc1NC(=O)CSc1nccn1-c1cccc(C)c1 | i | . | 13.6% | 17.8µM* | i
CC1(C(=O)NS(=O)(=O)c2ccccc2Cl)CCN1C(=O)C1(c2ccc(Cl)cc2)CCC1 (stereo not drawn) | i | . | -0.3% | 12.6µM* | i
Cc1nc2c(c(SCC(=O)Nc3ccccc3C(F)(F)F)n1)CCC2 | i | . | . | 18.7% | i
Cc1ccnc(Sc2ccc([N+](=O)[O-])cc2[N+](=O)[O-])n1 | i | -19.2% | -13.2% | 20µM* | i
O=C(Nc1cccc(OC(F)(F)F)c1)c1cccc2c(-c3cccnc3)coc12 | i | . | -16.1% | 31.6µM* | ?
